Molecules are shown by their SMILES. Inconclusive results are not listed. Values without a mark were called inactive. Calls follow the shape of the dose curve; as a rule, active = well fitted cell-killing curve with a large enough effect; inconclusive = small, poorly fitted or top-dose-only effect, or effect the other way; inactive = flat fitted curve, though single readings scatter.

Here are results for 30 molecules from PubChem BioAssay (NCATS).
% is scaled to controls: 0 for no effect and ±100 for the full control effect.

The assay deals with CASKI. As to the kind of experiment: Primary qHTS to identify gynecologic anti-cancer compounds using libraries of approved drugs and bioactive compounds (AID 1345084). Also: nearly all actives have a fitted effect of over 55% in size. The note with it: Gynecologic cancer cell panel viability, ATPlite luminescence, 48 h; series mostly up to 57.5 µM; activity change, negative = cytotoxicity: at the top concentration. The gist of the method:
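48 h compound exposure at 37 C, 5% CO2; five-point qHTS. ATPlite luminescence readout of cell ATP.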
As for `C=C1CCC2C(C)(C)CCC[C@]2(C)[C@H]1CC/C(C)=C/C(=O)O` (stereo not given in full), the “activity change, negative = cytotoxicity” value was -1.14%. Then `COCC1OC(OC(C)(C)C2CCC3(C)C=C(C4CCC5C4(C)CC(O)C4OC(C(C)(C)O)CCC45C)CCC3O2)C(NC(C)=O)C(O)C1O` (stereo not given), with -4.79% [at 25.3 µM]; and `C=C1CCC2[C@](C)(CCC[C@]2(C)C(=O)O)[C@H]1CC/C(C)=C/C(=O)OC` (stereo not given in full), with -3.34% [at 38.5 µM]; and `COC(=O)c1c(CC=C(C)C)c(OC2OC(CO)C(O)C(O)C2O)c2ccccc2c1OC1OC(CO)C(O)C(O)C1O` (stereo not given), with -8.92% [at 25.3 µM]. Turning to `O=C(Cc1ccccc1)OC[C@H]1O[C@H](O[C@H]2O[C@H](CO)[C@@H](O)[C@H](O)[C@H]2O)[C@H](O)[C@@H](O)[C@@H]1O`, the “activity change, negative = cytotoxicity” value is 14.1% [at 25.3 µM]. With `CC1=C2C[C@H]3OC(=O)[C@H](O)[C@@]4(O)[C@@H](C)[C@@H](O)[C@H](O)C([C@@]2(C)[C@H](O)[C@@H](O)C1)[C@@]34C` (stereo not given in full), the “activity change, negative = cytotoxicity” value is 6.02% [at 38.5 µM]. Then `CC1CC(=O)C2=C(O1)OC1(C)CCC3C(C)(C)C4OC4C(=O)C3(C)C1C2` (stereo not given), with 4.1% [at 38.5 µM]; and `COc1ccnc(CCc2nc3ncccc3[nH]2)c1`, with 5.78%. Consider `C/C(=C/CO)CC[C@H]1[C@]2(C)C[C@H](O)CC(C)(C)[C@H]2CC[C@]1(C)O`, for which the “activity change, negative = cytotoxicity” value was 8.29% [at 38.5 µM]. In the case of `COc1c2c(c(C)c3c1C(=O)OC3)OC1(C)CC(O)C34OC(O)(CCC3(C)C1C2)OC4(C)C` (stereo not given) it was -3.48% [at 25.3 µM]; in that of `COC(=O)[C@]1(Cc2ccc(O)c(CC=C(C)C)c2)OC(=O)C(O)=C1c1ccc(O)cc1`, 3.53% [at 25.3 µM]; in that of `COc1cnc(-c2ccc(Cn3c(CC(C)(C)C(=O)O)c(SC(C)(C)C)c4cc(OC[C@@H]5Cc6ccccc6N5C(C)=O)ccc43)cc2)nc1`, 8.19% [at 38.5 µM]. With `CCC(C)C(=O)O[C@H]1C[C@](C)(O)[C@]23OC(C)(C)[C@H](C[C@H](OC(=O)c4ccccc4)[C@]2(COC(C)=O)[C@H]1OC(=O)C(C)CC)[C@H]3OC(C)=O` (stereo not given in full), the “activity change, negative = cytotoxicity” value was 21.5% [at 25.3 µM].

For the molecule `CC1CC2(O)OC(=O)C3=C2C(CCC3)[C@@]12C[C@@H](c1ccoc1)OC2=O` (stereo not given in full), the “activity change, negative = cytotoxicity” value was 0.331% [at 38.5 µM]. For the molecule `COc1cc(C(C)=O)ccc1O[C@@H]1O[C@H](CO)[C@@H](O)[C@H](O)[C@H]1O`, the “activity change, negative = cytotoxicity” value was -8.8% [at 38.5 µM]. Regarding `COC(=O)C1=COC(OC2OC(CO)C(O)C(O)C2O)C2C(C)C(OC(C)=O)C(OC(=O)c3ccccc3)C12` (stereo not given), the “activity change, negative = cytotoxicity” value is 16.6% [at 25.3 µM].

Consider `COc1ccnc2[nH]cc(C(=O)C(=O)N3CCN(C(=O)c4ccccc4)CC3C)c12` (stereo not given), for which the “activity change, negative = cytotoxicity” value is 11.1%.

As to `C[C@@H]1O[C@@H](O[C@H]2[C@H](O)[C@@H](O)[C@H](OC[C@H]3O[C@@H](OC(=O)[C@]45CCC(C)(C)C[C@H]4C4=CCC6[C@@]7(C)C[C@@H](O)[C@H](O)[C@@](C)(CO)C7[C@H](O)C[C@@]6(C)[C@]4(C)CC5)[C@H](O)[C@@H](O)[C@@H]3O)O[C@@H]2CO)[C@H](O)[C@H](O)[C@H]1O` (stereo not given in full), the activity change, negative = cytotoxicity was -1.59% [at 11.6 µM]. Consider `O=C(CC1CC(c2ccc(F)cc2F)=NO1)N1CCOCC1` (stereo not given), for which the “activity change, negative = cytotoxicity” value was 7.62%. On to `COC(=O)C1=CO[C@@H](O[C@@H]2O[C@H](CO)[C@@H](O)[C@H](O)[C@H]2O)[C@@H]2[C@@H](C(=O)O)CC[C@H]12`, for which the “activity change, negative = cytotoxicity” value is -7.52% [at 25.3 µM]. In the case of `C[C@@H]1O[C@@H](OC2C(CO)OC(OCC3OC(OC(=O)[C@]45CCC(C)(C)CC4C4=CCC6[C@@]7(C)CC[C@@H](O)[C@](C)(C(=O)O)C7CC[C@@]6(C)[C@]4(C)CC5)C(O)C(O)C3O)C(O)C2O)[C@H](O)[C@H](O)[C@H]1O` (stereo not given in full), the activity change, negative = cytotoxicity was -0.233% [at 11.6 µM]. Regarding `OC[C@H]1O[C@@H](OC[C@H]2O[C@@H](OCc3ccccc3)[C@H](O)[C@@H](O)[C@@H]2O)[C@H](O)[C@@H](O)[C@@H]1O`, the “activity change, negative = cytotoxicity” value was -0.438% [at 25.3 µM]. In the case of `COC1OC(O)C2(CCC3(O2)C(C)CC2OC(=O)C4(C)CCCC3(C)C24)C1O` (stereo not given) it was 12.8% [at 38.5 µM]; in that of `C=C1C(OC(C)=O)C(=O)C2C(C)(C)C(O)CCC2(C)C1CC(OC(C)=O)/C(C)=C/COC(C)=O` (stereo not given), -0.968% [at 25.3 µM]; in that of `C/C(=C\CO)CC/C=C(\C)C(=O)O[C@@H]1O[C@H](CO)[C@@H](O)[C@H](O)[C@H]1O`, -0.0608% [at 38.5 µM]. For `CC(=O)c1c(C)cccc1O[C@@H]1O[C@H](CO)[C@@H](O)[C@H](O)[C@H]1O`, the “activity change, negative = cytotoxicity” value was -0.631% [at 38.5 µM]. Then `CC(=O)O[C@@H]1C=C2[C@H](CC[C@@]3(C)[C@@]2(O)CC[C@H]2Cc4c([nH]c5ccccc45)[C@@]23C)O[C@@H]1C(C)(C)O`, with 6.5% [at 25.3 µM]; and `C=CC1(C)CC=C2C(CCC3C(C)(C(=O)O)CCCC23C)C1` (stereo not given), with 1.62%. On to `CC(C)c1ccc2c(c1)C(=O)CC1C(C)(C(=O)O)CCCC21C` (stereo not given), for which the “activity change, negative = cytotoxicity” value is 11.5% [at 38.5 µM].

For `CC(C)CC(=O)O[C@@H]1O[C@H](CO)[C@@H](O[C@H]2O[C@H](C)[C@@H](N[C@H]3C=C(CO)[C@@H](O[C@H]4O[C@H](CO)[C@@H](O[C@H]5O[C@H](CO)[C@@H](O[C@H]6O[C@H](CO)[C@@H](O)[C@H](O)[C@H]6O)[C@H](O)[C@H]5O)[C@H](O)[C@H]4O)[C@H](O)[C@H]3O)[C@H](O)[C@H]2O)[C@H](O)[C@H]1O`, the activity change, negative = cytotoxicity was 2.85% [at 11.6 µM].
